One assay relates to KIT-autoinhibited. The settings on record: concentration: 1 μM, replicates: in singlicate, n = 1.
Another assay deals with KIT. The settings on record: concentration: 1 μM, replicates: in singlicate, n = 1.
A further assay deals with LATS1. Particulars: concentration: 1 μM, replicates: in singlicate, n = 1.
In another assay the test system is LATS2. The settings on record: concentration: 1 μM, replicates: in singlicate, n = 1.
Another assay has as its system LCK. The settings on record: concentration: 1 μM, replicates: in singlicate, n = 1.
The subject of a further assay is LIMK1. The settings on record: concentration: 1 μM, replicates: in singlicate, n = 1.
The next assay deals with LIMK2. The settings on record: concentration: 1 μM, replicates: in singlicate, n = 1.
A further assay concerns T1, LKB1.
T1 construct: gene STK11
Particulars: concentration: 1 μM, replicates: in singlicate, n = 1.

Another assay relates to T2, LOK.
T2 construct: gene STK10
The settings on record: concentration: 1 μM, replicates: in singlicate, n = 1.

A further assay has as its system LRRK2. The settings on record: concentration: 1 μM, replicates: in singlicate, n = 1.
The next assay concerns LTK. The settings on record: concentration: 1 μM, replicates: in singlicate, n = 1.
Another assay has as its system LYN. Particulars: concentration: 1 μM, replicates: in singlicate; n = 1.
A further assay concerns T3, LZK.
T3 construct: gene MAP3K13
Particulars: concentration: 1 μM, replicates: in singlicate, n = 1.

The next assay concerns MAK. Particulars: concentration: 1 μM, replicates: in singlicate, n = 1.
The next assay has as its system MAP3K15. Particulars: concentration: 1 μM, replicates: in singlicate, n = 1.
The test system of a further assay is MAP3K1. The settings on record: concentration: 1 μM, replicates: in singlicate, n = 1.
For another assay, the system named is MAP3K2. The settings on record: concentration: 1 μM, replicates: in singlicate, n = 1.
The subject of a further assay is MAP3K3. The settings on record: concentration: 1 μM, replicates: in singlicate, n = 1.
A further assay has as its system MAP3K4. The settings on record: concentration: 1 μM, replicates: in singlicate, n = 1.
In the next assay the test system is MAP4K2. The settings on record: concentration: 1 μM, replicates: in singlicate, n = 1.

Where “and” joins values, the source holds several entries; their conditions need not be identical. Equal entries are not always repeated. Where two headings read alike, the source gives them in different places.
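Note: KINOMEscan kinase panel screen.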

As for `Cc1nnc(-c2ccc3ncc(-c4ccc(S(C)=O)cc4)n3c2)o1` (stereo not drawn), the “%Inh” value in the assay on KIT-autoinhibited stood at 7%; with KIT, 59%; with LATS1, 17%; in the assay on LATS2, 13%; with LCK, 0%; in the assay on LIMK1 it was 0%. For the same molecule, the “%Inh” value with LIMK2 is reported as 0%; in the assay on LKB1 it was 3%; in the assay on LOK, 0%; in the assay on LRRK2, 3%; in the assay on LTK, 0%; in the assay with LYN, 18%. In addition, the “%Inh” value in the assay with LZK turned out to be 11%; with MAK, 0%; with MAP3K15, 19%; with MAP3K1, 4%; in the assay on MAP3K2 it was 8%; in the assay on MAP3K3, 5%. In addition, the “%Inh” value with MAP3K4 and in the assay with MAP4K2 was 0% throughout.
For `O=c1cc(N2CCOCC2)nc2n(Cc3cccc(F)c3)ccn12` [GSK2297430], the “%Inh” value with KIT-autoinhibited is 0%; in the assay with KIT, 10%; in the assay with LATS1 it was 0%; in the assay with LATS2 it was 0%; in the assay with LCK, 23%; in the assay on LIMK1 it was 9%. Also, the “%Inh” value was 5% in the assay on LIMK2; 0% in the assay with LKB1; 0% with LOK; 31% in the assay with LRRK2; 68% in the assay with LTK; 0% with LYN. In addition, the “%Inh” value in the assay with LZK is 0%; with MAK, 21%; in the assay on MAP3K15 it was 0%; with MAP3K1 it was 17%; in the assay on MAP3K2, 0%; with MAP3K3 it was 0%. Besides, the “%Inh” value in the assay with MAP3K4 came to 10%; in the assay with MAP4K2, 0%.
As to `NS(=O)(=O)CCc1cccc(Nc2nccc(-c3c(-c4cccc(NC(=O)c5c(F)cccc5F)c4)nn4ccccc34)n2)c1` [GSK336735], the “%Inh” value is recorded as 13% with KIT-autoinhibited; 100% with KIT; 7% in the assay on LATS1; 7% in the assay with LATS2; 99.6% with LCK; 67% in the assay with LIMK1. The “%Inh” value in the assay on LIMK2 is reported as 9%; with LKB1 it was 1%; in the assay with LOK, 99.4%; with LRRK2 it was 0%; in the assay with LTK, 39%; with LYN, 97.8%. The “%Inh” value in the assay on LZK is on record as 0%; in the assay with MAK it was 22%; with MAP3K15, 5%; with MAP3K1, 13%; in the assay with MAP3K2, 88%; with MAP3K3, 79%. In addition, the “%Inh” value in the assay on MAP3K4 amounted to 76%; with MAP4K2, 0%.
Consider `O=C1NC(=O)C(N2CCc3ccccc32)=C1c1cccc(Cl)c1` [SB-408010], for which the “%Inh” value with KIT-autoinhibited worked out at 0%; with KIT it was 13%; in the assay on LATS1 it was 0%; with LATS2, 10%; in the assay with LCK, 10%; in the assay on LIMK1, 0%. In addition, the “%Inh” value in the assay on LIMK2 was found to be 0%; in the assay with LKB1 it was 0%; with LOK, 0%; in the assay on LRRK2, 9%; with LTK, 5%; in the assay on LYN, 7%. The “%Inh” value in the assay with LZK amounted to 12%; in the assay with MAK, 37%; in the assay with MAP3K15, 1%; with MAP3K1, 26%; with MAP3K2 it was 0%; in the assay with MAP3K3 it was 22%. Besides, the “%Inh” value stood at 9% in the assay with MAP3K4 and 0% with MAP4K2.
For `Cc1ccc(NC(=O)c2ccnc(N3CCN(C)CC3)c2)cc1-c1ccc(C(=O)NCC2CC2)cc1` [GW775604], the “%Inh” value in the assay on KIT-autoinhibited was determined as 0%; with KIT, 27%; in the assay with LATS1, 0%; in the assay on LATS2, 0%; in the assay on LCK it was 0%; with LIMK1 it was 0%. Also, the “%Inh” value is 0% in the assay with LIMK2; 28% in the assay with LKB1; 9% with LOK; 0% in the assay on LRRK2; 0% with LTK; 0% with LYN. The “%Inh” value with LZK, in the assay on MAK, in the assay on MAP3K15, in the assay with MAP3K1, with MAP3K2 and with MAP3K3 was 0% throughout. For the same molecule, the “%Inh” value in the assay on MAP3K4 and in the assay with MAP4K2 was 0% in each case.
As for `O=C(c1ccc(-c2cc(-c3c[nH]nc3-c3ccccn3)ccn2)cc1)N1CCOCC1` [GW812171], the “%Inh” value in the assay with KIT-autoinhibited amounted to 29%; with KIT, 0%; in the assay on LATS1, 0%; with LATS2, 0%; with LCK, 0%; in the assay with LIMK1 it was 0%. For the same molecule, the “%Inh” value turned out to be 0% with LIMK2; 0% with LKB1; 28% in the assay with LOK; 0% in the assay on LRRK2; 4% with LTK; 0% in the assay on LYN. Further, the “%Inh” value in the assay on LZK is recorded as 0%; with MAK it was 0%; in the assay on MAP3K15 it was 0%; in the assay on MAP3K1, 0%; in the assay on MAP3K2 it was 22%; with MAP3K3, 0%. Besides, the “%Inh” value with MAP3K4 stood at 9%; in the assay with MAP4K2, 0%.
As to `NCCNS(=O)(=O)c1ccc(-c2ccnc3[nH]ccc23)cc1` [GSK977617], the “%Inh” value in the assay with KIT-autoinhibited (1 µM) is 0% and 21%; in the assay on KIT (1 µM) it was 44% and 28%; in the assay on LATS1 (1 µM) it was 75% and 70%; with LATS2 (1 µM), 95.8% and 95.9%; in the assay on LCK (1 µM) it was 38% and 3%; in the assay on LIMK1, 0%. Moreover, the “%Inh” value was 6% and 12% in the assay with LIMK2 (1 µM); 0% and 2% with LKB1 (1 µM); 12% and 0% with LOK (1 µM); 17% and 0% in the assay on LRRK2 (1 µM); 37% and 0% in the assay on LTK (1 µM); 0% in the assay with LYN. For the same molecule, the “%Inh” value in the assay with LZK (1 µM) is 22% and 3%; in the assay with MAK, 0%; in the assay with MAP3K15 (1 µM), 4% and 0%; in the assay on MAP3K1 (1 µM), 8% and 11%; in the assay on MAP3K2 (1 µM), 83% and 72%; in the assay on MAP3K3 (1 µM) it was 63% and 56%. Moreover, the “%Inh” value in the assay with MAP3K4 (1 µM) is 0% and 21%; in the assay on MAP4K2 (1 µM) it was 47% and 38%.
As to `CC(C)(CN)c1nc(-c2ccc(Cl)c(O)c2)c(-c2ccncc2)[nH]1.O=C(O)C(F)(F)F` [SB-477794], the “%Inh” value in the assay on KIT-autoinhibited was 0%; in the assay with KIT (1 µM), 66% and 58%; in the assay with LATS1 (1 µM), 7% and 39%; in the assay on LATS2 (1 µM), 86% and 89%; in the assay with LCK, 99.2%; in the assay on LIMK1 (1 µM), 0% and 2%. Moreover, the “%Inh” value in the assay with LIMK2 is 0%; with LKB1 (1 µM) it was 0% and 31%; with LOK (1 µM), 99.1% and 98.2%; in the assay on LRRK2, 0%; with LTK (1 µM), 18% and 30%; in the assay on LYN, 91.1%. Also, the “%Inh” value is 49% and 47% with LZK (1 µM); 41% and 0% with MAK (1 µM); 0% in the assay with MAP3K15; 22% and 7% in the assay on MAP3K1 (1 µM); 43% and 35% in the assay on MAP3K2 (1 µM); 0% in the assay on MAP3K3. Also, the “%Inh” value in the assay with MAP3K4 (1 µM) is 0% and 13%; in the assay on MAP4K2, 0%.
Take `CCc1ccnc(/C=C/c2n[nH]c3cc(Sc4ccccc4C(=O)NC)ccc23)c1`: the “%Inh” value in the assay with KIT-autoinhibited is 96.9%; in the assay on KIT, 100%; in the assay with LATS1, 9%; in the assay with LATS2, 0%; in the assay on LCK, 5%; with LIMK1 it was 0%. In addition, the “%Inh” value amounted to 0% with LIMK2; 0% in the assay on LKB1; 23% in the assay on LOK; 23% in the assay on LRRK2; 6% in the assay on LTK; 23% in the assay on LYN. The “%Inh” value is listed as 17% with LZK; 20% with MAK; 0% in the assay with MAP3K15; 12% with MAP3K1; 17% in the assay with MAP3K2; 6% in the assay with MAP3K3. Moreover, the “%Inh” value is reported as 4% with MAP3K4 and 9% with MAP4K2.

The values are drawn from paper PMC5540273 (PLoS ONE, 2017).
